C diff growth – C. difficile growth inhibition; Clostridium difficile clinical isolate growth, OD600, 24 h; active compounds read low; growth activity, negative = inhibition, % at 16 µg/mL (by protocol); 0.25% of 86,000 active; AID 1259249;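 active = mean growth activity at or below -80% and every replicate also at or below -80%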;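 also: 0% = DMSO wells and -100% = levofloxacin 16 µg/mL wells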
Tcruzi prolif – inhibitors of T. cruzi proliferation; T. cruzi beta-gal in NIH3T3, GalScreen luminescence, 90 h; 5.9% of 77,000 active; AID 624255; inhibition, % at 8.34 µM;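 active = mean inhibition above about 93%, with at least 55% of replicates each passing it, limit read from the data, passing the limit was not always enough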
Pf Dd2 inh – blocks growth of Plasmodium falciparum Dd2 parasites; 2.3% of 94,000 active; activity change, % at 10 µM; P. falciparum Dd2 growth, SYBR Green, 72 h; active compounds read low; in the data active = activity change below about -80%
* hit, by the source's call; x = not tested or not shown; ! = not active in a repeat. Hits are enriched below; roughly 6.7% of the tested compounds scored in any of these assays.

SMILES	C diff growth	Tcruzi prolif	Pf Dd2 inh
C[C@H]1CN([C@@H](C)CO)C(=O)Cc2cc(NC(=O)Nc3ccc(F)cc3)ccc2O[C@@H]1CN(C)Cc1ccc(C(=O)Nc2ccccc2N)cc1	2	x	-86*
CCCC(=O)Nc1ccc2c(c1)OC[C@H](C)N(C(=O)c1cccnc1)C[C@@H](C)[C@@H](OC)CN(C)C2=O	x	13	9
CCc1cnc(N2[C@H](CO)[C@H](c3ccccc3)[C@@H]2C#N)s1	-7	-8	43
C[C@H]1CCCCO[C@H](CN(C)C(=O)Nc2ccc3c(c2)OCO3)[C@@H](C)CN([C@@H](C)CO)C(=O)c2cc(NC(=O)C3CCCCC3)ccc2O1	-4	56	-89*
CNC[C@@H]1Oc2ccc(NC(=O)Cn3cnnn3)cc2C(=O)N([C@H](C)CO)C[C@@H]1C	1	22	27
COc1ccc2c3c([nH]c2c1)[C@H](CO)N(C(=O)Nc1ccc(F)cc1)CC31CCN(Cc2cc(-c3ccccc3)on2)CC1	4	x	-87*
COc1ccc(NC(=O)Nc2ccc3c(c2)C(=O)N([C@@H](C)CO)C[C@H](C)[C@@H](CN(C)CC2CC2)OCCCC[C@H](C)O3)cc1	x	59	-90*
CN1CCN(C(=O)C[C@H]2C[C@H]3c4cc(NC(=O)Nc5ccc(C(F)(F)F)cc5)ccc4O[C@H]3[C@H](CO)O2)CC1	0	-12	-58
C/C=C/c1ccc(C2[C@@H]3CN(Cc4ccc5c(c4)OCO5)C[C@H]2N3)cc1 (stereo partly specified)	2	x	-94*!
C[C@@H]1CN([C@H](C)CO)C(=O)c2cc(NS(C)(=O)=O)ccc2O[C@@H](C)CCCCO[C@@H]1CN(C)Cc1ccc(Cl)c(Cl)c1	-1	87	-88*
COc1cccc(C#Cc2ccc([C@@H]3[C@@H](C#N)N(C(=O)C4CCCCC4)[C@H]3CO)cc2)c1	1	85	-91*
O=C(Nc1ccc(F)cc1)N[C@H]1CC[C@@H](CCn2cc(-c3ccccc3F)nn2)O[C@@H]1CO	0	x	x
C[C@H]1CCCCO[C@H](CN(C)C(=O)Nc2ccc(C(F)(F)F)cc2)[C@@H](C)CN([C@@H](C)CO)C(=O)c2cc(NC(=O)Nc3ccccc3)ccc2O1	-3	x	-83*
COC(=O)[C@H]1[C@H](CO)[C@H]2Cn3c(ccc(-c4ccccc4F)c3=O)[C@H]2N1Cc1ccccc1	3	55	8
Cc1ccc(S(=O)(=O)N(C)C[C@H]2Oc3cc(C4=CCCC4)ccc3S(=O)(=O)N([C@H](C)CO)C[C@@H]2C)cc1	5	x	-73
CC(C)[C@H](C)NC(=O)N(C)C[C@H]1OCc2ccccc2-c2c(n(C)c3ccccc23)C(=O)N([C@H](C)CO)C[C@H]1C	x	-29	-41
N#Cc1ccc(-c2ccc([C@@H]3[C@H](CO)N4CCCCN(C(=O)Nc5ccc(F)cc5)C[C@@H]34)cc2)cc1	37	50	-67
Cc1ccc(S(=O)(=O)Nc2ccc3c(c2)C(=O)N([C@H](C)CO)C[C@@H](C)[C@H](CN(C)S(=O)(=O)c2cccs2)OCCCC[C@H](C)O3)cc1	-9	x	x
C[C@@H]1CN([C@@H](C)CO)S(=O)(=O)c2ccc(C3=CCCCC3)cc2O[C@H]1CN(C)Cc1ccccc1F	6	x	-57
C[C@H]1CCCCO[C@H](CN(C)C(=O)Nc2ccc(C(F)(F)F)cc2)[C@@H](C)CN([C@@H](C)CO)C(=O)c2cc(NC(=O)C3CCCCC3)ccc2O1	-7	54	-84*
CN1C(=O)c2cc(NC(=O)c3cnccn3)ccc2OC[C@@H]2O[C@H](CC(=O)N[C@@H]3CCN(Cc4ccccc4)C3)CC[C@H]21	-2	85	-11
CO[C@@H]1CN(C)C(=O)c2ccc(NC(=O)c3ccc(F)cc3)cc2OC[C@@H](C)N(C(=O)c2ccc(F)cc2)C[C@@H]1C	x	60	-88*
COc1cccc(S(=O)(=O)N2CC[C@H]3[C@@H](CO)N(C)c4ccc(C#Cc5ccc(F)cc5)cc4[C@H]32)c1	-99*	35	-34
COc1ccc(-c2ccc([C@H]3[C@H](C#N)N(C(=O)C4CC4)[C@H]3CO)cc2)cc1	1	78	-42
C[C@@H]1CCCCO[C@@H](CN(C)CC2CC2)[C@@H](C)CN([C@H](C)CO)C(=O)c2cc(NS(=O)(=O)c3cccs3)ccc2O1	1	31	2
SMILES	C diff growth	Tcruzi prolif	Pf Dd2 inh
COc1ccc(S(=O)(=O)Nc2ccc3c(c2)[C@@H]2C[C@@H](CC(=O)O)O[C@@H](CO)[C@@H]2O3)cc1	0	-29	21
CC(C)NC(=O)N(C)C[C@H]1Oc2cc(C#Cc3cccc(F)c3)ccc2S(=O)(=O)N([C@H](C)CO)C[C@H]1C	6	100	-43
C[C@H](CO)N1C[C@H](C)[C@@H](CN(C)C(=O)Nc2ccc(C(F)(F)F)cc2)OCCCC[C@H](C)Oc2ccc(NS(=O)(=O)c3ccc(F)cc3)cc2C1=O	-1	94	-55
O=C(C[C@@H]1CC[C@H]2[C@@H](COC[C@@H](O)CN2S(=O)(=O)c2ccc(Cl)cc2)O1)NCc1ccc(Cl)c(Cl)c1	x	88	-1
COc1ccc(-c2cnc3c(c2)C(=O)N([C@@H](C)CO)C[C@@H](C)[C@@H](CN(C)C(=O)Cc2ccccn2)O3)cc1	-6	28	2
N#C[C@@H]1[C@@H](c2ccc(/C=C/c3ccccc3)cc2)[C@@H](CO)N1C(=O)C1CCCC1	5	26	26
CN1c2ccc(C#Cc3cccnc3)cc2[C@H]2[C@H](CCN2C(=O)C2CCCC2)[C@H]1CO	0	x	-89*
OC[C@@H]1[C@H](c2ccc(/C=C/c3ccccc3)cc2)[C@H]2CN(Cc3cncnc3)CCCCN12	3	75	-28

Screening results deposited in PubChem by Broad Institute.
